structure (smiles),measurement,setting,value
COc1cc(Nc2cnc(C#N)c(O[C@H](C)CN(C)C)n2)ncc1-c1cnn(C)c1 [CCT244747],Kinases covered,RPS6KA3,RPS6KA3
CCn1c(-c2nonc2N)nc2cncc(C(=O)N3CC[C@H](N)C3)c21.Cl [SB-772077-B],Kinases covered,RPS6KA5,RPS6KA5
same,Kinases covered,RSK1,RSK1
CCCNC(=O)c1ccc(Nc2ncc(C(F)(F)F)c(Nc3ccccc3C(C)=O)n2)c(Br)c1 [BI00801818],Kinases covered,RSK1,RSK1
same,Kinases covered,RSK2,RSK2
COc1ccc2[nH]c3c4[nH]c5ccc(OC)cc5c4c4c(c3c2c1)C(=O)NC4=O [GW296115X],Kinases covered,RSK3,RSK3
CC(C)N1CC(=O)N(C)c2cnc(Nc3cccc(S(=O)(=O)CCN4CCOCC4)c3)nc21 [BI00009348],Kinases covered,RSK4,RSK4
CCn1c(-c2nonc2N)nc2cncc(CNC3CCNCC3)c21 [SB-747651A],Kinases covered,RSK,RSK
CCn1cc(-c2ccnc3[nH]c(-c4cccc(CN(C)C)c4)cc23)c(-c2ccc(NC(=O)N(C)C)cc2)n1 [GSK1070916],Kinases covered,SIK,SIK
COc1cc2c(cc1OC)C(=C(Nc1ccccc1)c1cccc(CN)c1)C(=O)N2 [BIBF0846CL],Kinases covered,SNARK,SNARK
